From ChEMBL document CHEMBL3988442, “University of Dundee, Small-Polar-MMV Screening Library” (2021)
For part of these data: Measured potencies and affinities stand elsewhere.

Key:
Parameters in all cases: scale not given: direction of the effect not stated beside the values
[1] = molecular target: Protein translocase subunit SecA (Escherichia coli (strain K12)) (UniProt P10408); assay: Assay to Identify E. coli SecA ATPase Inhibitors; type: functional; settings: 30 µM
[2] = molecular target: T1, Ubiquitin-activating enzyme e1, putative (Leishmania donovani (strain BPK282A1)) (UniProt E9BSI1); assay: Leishmania donovani Ubiquitin Activating Enzyme (LdE1); type: functional; settings: 30 µM
T1 sequence (whole entry): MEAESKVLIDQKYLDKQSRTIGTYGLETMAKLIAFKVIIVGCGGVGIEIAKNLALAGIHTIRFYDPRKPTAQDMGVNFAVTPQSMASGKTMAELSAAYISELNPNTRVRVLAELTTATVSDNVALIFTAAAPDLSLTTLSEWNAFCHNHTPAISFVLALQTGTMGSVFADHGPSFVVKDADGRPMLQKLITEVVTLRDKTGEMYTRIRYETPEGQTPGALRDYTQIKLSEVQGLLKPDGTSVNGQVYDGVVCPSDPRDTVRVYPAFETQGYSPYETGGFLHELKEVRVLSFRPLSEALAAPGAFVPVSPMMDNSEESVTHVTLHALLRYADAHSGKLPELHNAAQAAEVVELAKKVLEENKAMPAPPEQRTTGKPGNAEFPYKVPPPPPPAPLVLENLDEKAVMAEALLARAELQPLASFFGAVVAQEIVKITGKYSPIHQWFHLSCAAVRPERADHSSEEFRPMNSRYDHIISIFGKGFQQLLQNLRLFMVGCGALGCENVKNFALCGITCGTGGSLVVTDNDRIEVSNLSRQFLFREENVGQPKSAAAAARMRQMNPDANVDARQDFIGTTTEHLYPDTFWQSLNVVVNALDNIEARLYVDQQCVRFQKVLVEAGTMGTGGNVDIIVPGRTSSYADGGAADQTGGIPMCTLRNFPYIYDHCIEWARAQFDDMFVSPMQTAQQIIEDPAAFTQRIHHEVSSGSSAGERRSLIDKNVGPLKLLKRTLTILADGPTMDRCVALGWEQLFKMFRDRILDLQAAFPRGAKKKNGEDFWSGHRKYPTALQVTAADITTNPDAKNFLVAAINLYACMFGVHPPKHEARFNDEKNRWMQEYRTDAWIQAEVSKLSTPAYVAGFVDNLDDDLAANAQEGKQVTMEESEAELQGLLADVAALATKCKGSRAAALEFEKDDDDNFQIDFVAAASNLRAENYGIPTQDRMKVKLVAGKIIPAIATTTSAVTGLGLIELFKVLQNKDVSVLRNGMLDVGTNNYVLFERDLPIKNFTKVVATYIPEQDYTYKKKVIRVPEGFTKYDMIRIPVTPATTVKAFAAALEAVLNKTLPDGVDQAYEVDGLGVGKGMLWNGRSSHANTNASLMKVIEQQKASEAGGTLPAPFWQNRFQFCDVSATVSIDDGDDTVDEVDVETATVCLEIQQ

[3] = molecular target: T2, Aspartate--tRNA(Asp/Asn) ligase (Mycobacterium tuberculosis (strain ATCC 25618 / H37Rv)) (UniProt P9WFW3); assay: Assay for Asp RNA synthetase-1 from Mycobacterium tuberculosis; type: functional; settings: 30 µM; further: in the data most compounds retested in dose-response had high values
T2 sequence (whole entry): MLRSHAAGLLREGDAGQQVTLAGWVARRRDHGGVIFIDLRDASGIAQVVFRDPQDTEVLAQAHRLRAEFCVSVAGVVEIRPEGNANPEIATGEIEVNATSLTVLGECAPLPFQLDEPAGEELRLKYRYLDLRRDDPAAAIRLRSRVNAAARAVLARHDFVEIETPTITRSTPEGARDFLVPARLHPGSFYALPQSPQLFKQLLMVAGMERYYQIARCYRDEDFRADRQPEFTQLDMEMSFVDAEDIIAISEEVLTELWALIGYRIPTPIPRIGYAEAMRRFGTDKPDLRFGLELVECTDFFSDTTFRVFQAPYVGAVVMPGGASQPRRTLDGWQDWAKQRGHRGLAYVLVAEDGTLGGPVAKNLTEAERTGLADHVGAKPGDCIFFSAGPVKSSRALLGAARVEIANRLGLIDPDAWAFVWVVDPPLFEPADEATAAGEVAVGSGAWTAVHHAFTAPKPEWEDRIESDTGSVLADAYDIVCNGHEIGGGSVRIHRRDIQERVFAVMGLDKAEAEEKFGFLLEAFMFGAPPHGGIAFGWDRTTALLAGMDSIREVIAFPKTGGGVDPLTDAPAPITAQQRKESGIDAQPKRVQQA

[4] = molecular target: AMP-activated protein kinase, AMPK (Homo sapiens) (UniProt P54646+O43741+P54619+Q9UGJ0+Q9Y478+Q13131+Q9UGI9); assay: AMP-dependent Kinase enzyme assay. An in vitro enzyme assay that detects ADP turnover that is directly proportional to AMPK activity. This uses naive AMPK that is activated during the assay with MK-8722; type: functional; settings: 30 µM
[5] = molecular target: Sialic acid-binding Ig-like lectin 9 (Homo sapiens) (UniProt Q9Y336); assay: Hs-Siglec9 ALPHAscreen SOP 20170721; settings: 10 µM
Trypanosoma cruzi = assay: Trypanosoma cruzi phosphomannomutase and mannose-1-phosphate guanylyltransferase assay; type: functional; settings: 10 µM
[6] = molecular target: T3, Arginase-2, mitochondrial (Homo sapiens) (UniProt P78540); assay: in vitro enzyme assay to detect the production of urea directly proportional to the activity of Arginase II; type: functional; settings: 33.3 µM; further: in the data most compounds retested in dose-response had high values
T3 sequence (whole entry): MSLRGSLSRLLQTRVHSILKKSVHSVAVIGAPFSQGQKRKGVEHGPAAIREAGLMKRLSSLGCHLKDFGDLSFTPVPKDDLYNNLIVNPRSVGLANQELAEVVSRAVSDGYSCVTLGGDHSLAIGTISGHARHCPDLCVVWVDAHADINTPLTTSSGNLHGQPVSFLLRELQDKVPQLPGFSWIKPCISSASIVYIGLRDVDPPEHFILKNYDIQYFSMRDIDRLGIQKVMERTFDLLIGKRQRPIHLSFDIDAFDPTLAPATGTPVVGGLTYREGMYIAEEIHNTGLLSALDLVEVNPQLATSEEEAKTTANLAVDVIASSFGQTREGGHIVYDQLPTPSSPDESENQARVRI

[7] = molecular target: T4, Proteasome subunit beta (Trypanosoma cruzi) (UniProt O96673); assay: Trypanosoma cruzi proteasome chymotrypsin-like activity (TcProtChymo) assay.; further: in the data most compounds retested in dose-response had high values; type: functional; settings: 9.37 µM
T4 sequence (whole entry): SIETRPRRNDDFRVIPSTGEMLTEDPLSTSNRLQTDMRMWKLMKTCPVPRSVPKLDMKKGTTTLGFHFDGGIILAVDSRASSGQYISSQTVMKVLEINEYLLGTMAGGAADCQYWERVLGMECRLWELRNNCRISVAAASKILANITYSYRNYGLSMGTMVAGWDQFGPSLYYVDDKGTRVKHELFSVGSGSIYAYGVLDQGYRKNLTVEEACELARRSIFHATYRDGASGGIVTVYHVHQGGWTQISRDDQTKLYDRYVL

Homo sapiens = species on record: Homo sapiens; assay: To identify inhibition of the IFN signalling (Jak-Stat) pathway via expression of an eGFP reporter gene under the control of an IFN-stimulated response element (ISRE) containing MxA promoter.; type: functional; settings: 30 µM
[8] = molecular target: Shiga toxin 2 (Escherichia coli O157:H7) (UniProt P09385+P09386); assay: E. coli 0.157:H7 Shiga Toxin SOP - stx2 screening assay; type: functional; settings: 30 µM
[9] = molecular target: T5, Tyrosyl-tRNA synthetase, putative (Trypanosoma cruzi (strain CL Brener)) (UniProt Q4DSP6); assay: Trypanosoma cruzi tyrosyl tRNA synthetase (TcYRS) _High Tyrosine SOP; type: functional; settings: 30 µM; further: in the data most compounds retested in dose-response had high values
T5 sequence (whole entry): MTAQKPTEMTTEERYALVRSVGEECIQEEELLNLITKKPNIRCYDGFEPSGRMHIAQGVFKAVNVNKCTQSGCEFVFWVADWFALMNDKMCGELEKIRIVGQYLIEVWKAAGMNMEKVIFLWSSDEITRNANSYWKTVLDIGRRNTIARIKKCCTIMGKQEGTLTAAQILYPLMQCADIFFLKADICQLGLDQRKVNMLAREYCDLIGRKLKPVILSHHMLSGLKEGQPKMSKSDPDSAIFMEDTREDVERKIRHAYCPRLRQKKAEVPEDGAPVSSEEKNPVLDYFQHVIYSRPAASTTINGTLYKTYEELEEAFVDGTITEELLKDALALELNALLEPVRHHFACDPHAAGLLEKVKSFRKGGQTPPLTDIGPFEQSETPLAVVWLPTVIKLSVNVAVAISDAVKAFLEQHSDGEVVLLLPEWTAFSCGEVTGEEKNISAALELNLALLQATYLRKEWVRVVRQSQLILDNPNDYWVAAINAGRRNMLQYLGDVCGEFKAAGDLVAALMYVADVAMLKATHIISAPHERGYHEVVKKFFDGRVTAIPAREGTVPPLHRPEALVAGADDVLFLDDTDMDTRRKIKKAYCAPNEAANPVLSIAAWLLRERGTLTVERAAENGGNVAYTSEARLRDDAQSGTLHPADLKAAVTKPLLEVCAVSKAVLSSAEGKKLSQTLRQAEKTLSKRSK

[10] = molecular target: T5, Tyrosyl-tRNA synthetase, putative (Trypanosoma cruzi (strain CL Brener)); assay: Trypanosoma cruzi tyrosyl tRNA synthetase (TcYRS) SOP; type: functional; settings: 30 µM
[11] = molecular target: Chromo domain-containing protein 1 (Saccharomyces cerevisiae (strain ATCC 204508 / S288c) (Baker's yeast)) (UniProt P32657); assay: ScCHD-1 Enzyme Inhibition Assay; type: functional; settings: 30 µM; further: in the data most compounds retested in dose-response had high values
Sequence of Chromo domain-containing protein 1 (Saccharomyces cerevisiae (strain ATCC 204508 / S288c) (Baker's yeast)) (P32657 whole entry, the tested form may be a part): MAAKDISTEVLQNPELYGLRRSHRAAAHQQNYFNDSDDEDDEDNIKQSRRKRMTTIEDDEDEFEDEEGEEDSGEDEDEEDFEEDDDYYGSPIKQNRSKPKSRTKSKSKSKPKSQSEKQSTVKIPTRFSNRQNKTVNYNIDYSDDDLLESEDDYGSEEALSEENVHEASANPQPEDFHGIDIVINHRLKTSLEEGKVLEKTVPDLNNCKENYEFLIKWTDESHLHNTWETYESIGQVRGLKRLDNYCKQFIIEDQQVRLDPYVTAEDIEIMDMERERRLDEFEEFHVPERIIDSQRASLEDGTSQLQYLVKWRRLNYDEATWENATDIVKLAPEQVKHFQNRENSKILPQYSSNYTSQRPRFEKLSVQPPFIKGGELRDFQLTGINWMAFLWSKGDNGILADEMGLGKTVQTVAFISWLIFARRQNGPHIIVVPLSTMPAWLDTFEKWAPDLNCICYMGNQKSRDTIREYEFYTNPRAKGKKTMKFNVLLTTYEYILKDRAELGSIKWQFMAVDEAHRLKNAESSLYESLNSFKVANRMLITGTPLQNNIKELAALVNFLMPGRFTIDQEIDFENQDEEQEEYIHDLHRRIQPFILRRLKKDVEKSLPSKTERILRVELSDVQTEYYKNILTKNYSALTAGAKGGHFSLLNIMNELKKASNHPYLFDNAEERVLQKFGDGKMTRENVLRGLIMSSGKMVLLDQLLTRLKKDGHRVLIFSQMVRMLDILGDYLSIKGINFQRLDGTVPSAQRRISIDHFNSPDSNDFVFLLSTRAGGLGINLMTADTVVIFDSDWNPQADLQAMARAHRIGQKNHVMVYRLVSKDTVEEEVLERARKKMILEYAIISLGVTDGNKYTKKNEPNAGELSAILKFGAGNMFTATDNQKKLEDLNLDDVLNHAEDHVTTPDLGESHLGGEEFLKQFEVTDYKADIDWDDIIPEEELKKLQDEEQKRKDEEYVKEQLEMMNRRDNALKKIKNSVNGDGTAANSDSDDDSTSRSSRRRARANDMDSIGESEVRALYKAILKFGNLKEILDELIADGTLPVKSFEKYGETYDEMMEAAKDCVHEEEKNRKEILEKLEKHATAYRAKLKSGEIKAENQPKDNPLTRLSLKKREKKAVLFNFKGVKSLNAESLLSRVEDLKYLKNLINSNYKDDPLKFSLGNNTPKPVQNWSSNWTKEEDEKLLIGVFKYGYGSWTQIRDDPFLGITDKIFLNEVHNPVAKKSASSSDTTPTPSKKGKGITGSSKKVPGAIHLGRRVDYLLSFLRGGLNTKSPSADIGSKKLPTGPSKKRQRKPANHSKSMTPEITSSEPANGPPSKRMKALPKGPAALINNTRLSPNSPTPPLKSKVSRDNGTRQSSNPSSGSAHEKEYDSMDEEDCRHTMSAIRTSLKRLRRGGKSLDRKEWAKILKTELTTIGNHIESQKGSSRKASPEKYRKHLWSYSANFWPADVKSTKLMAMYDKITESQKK

Sequence of Protein translocase subunit SecA (Escherichia coli (strain K12)) (P10408 whole entry): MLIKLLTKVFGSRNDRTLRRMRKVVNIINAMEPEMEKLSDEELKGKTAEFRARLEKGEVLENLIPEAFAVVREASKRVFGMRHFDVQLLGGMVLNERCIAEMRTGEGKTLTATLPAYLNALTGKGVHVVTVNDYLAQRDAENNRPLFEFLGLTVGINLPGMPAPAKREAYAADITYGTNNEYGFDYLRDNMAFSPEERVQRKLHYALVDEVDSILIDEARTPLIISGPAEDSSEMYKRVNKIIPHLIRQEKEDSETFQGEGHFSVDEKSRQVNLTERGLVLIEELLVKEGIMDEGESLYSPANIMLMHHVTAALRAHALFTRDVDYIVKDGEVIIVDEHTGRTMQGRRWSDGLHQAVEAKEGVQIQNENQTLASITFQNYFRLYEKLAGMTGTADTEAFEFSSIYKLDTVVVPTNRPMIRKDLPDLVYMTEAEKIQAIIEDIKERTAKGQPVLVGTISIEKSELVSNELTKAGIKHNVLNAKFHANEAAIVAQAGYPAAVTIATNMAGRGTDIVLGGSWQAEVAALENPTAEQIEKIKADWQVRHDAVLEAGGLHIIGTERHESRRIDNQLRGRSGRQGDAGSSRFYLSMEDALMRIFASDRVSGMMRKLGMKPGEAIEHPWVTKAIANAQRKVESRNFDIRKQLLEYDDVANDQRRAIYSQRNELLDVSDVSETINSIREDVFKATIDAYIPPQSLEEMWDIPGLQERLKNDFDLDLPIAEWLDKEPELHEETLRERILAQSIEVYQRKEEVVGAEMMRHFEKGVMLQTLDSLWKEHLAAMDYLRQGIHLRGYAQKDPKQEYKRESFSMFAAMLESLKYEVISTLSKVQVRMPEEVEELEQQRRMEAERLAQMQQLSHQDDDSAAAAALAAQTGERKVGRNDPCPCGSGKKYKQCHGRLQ
Sequence of Sialic acid-binding Ig-like lectin 9 (Homo sapiens) (Q9Y336 whole entry): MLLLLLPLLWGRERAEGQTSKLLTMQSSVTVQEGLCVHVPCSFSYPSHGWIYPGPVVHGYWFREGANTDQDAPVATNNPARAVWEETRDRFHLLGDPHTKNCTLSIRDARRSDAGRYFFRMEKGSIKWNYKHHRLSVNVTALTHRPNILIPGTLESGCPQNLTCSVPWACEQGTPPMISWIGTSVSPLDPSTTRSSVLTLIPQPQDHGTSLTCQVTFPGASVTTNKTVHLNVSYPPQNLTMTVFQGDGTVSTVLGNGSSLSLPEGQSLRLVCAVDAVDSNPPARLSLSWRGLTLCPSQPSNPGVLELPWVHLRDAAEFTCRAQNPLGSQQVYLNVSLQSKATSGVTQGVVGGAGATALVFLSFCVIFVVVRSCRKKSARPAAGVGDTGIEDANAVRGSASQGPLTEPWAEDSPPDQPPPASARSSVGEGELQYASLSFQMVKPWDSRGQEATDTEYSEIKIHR

| Structure (SMILES) | Percent Effect [1] | Percent Effect [2] | Percent Effect [3] | Percent Effect [4] | Percent Effect [5] | Percent Effect (Trypanosoma cruzi) | Percent Effect [6] | Percent Effect [7] | Percent Effect (Homo sapiens) | Percent Effect [8] | Percent Effect [9] | Percent Effect [10] | Percent Effect [11] |
| --- | --- | --- | --- | --- | --- | --- | --- | --- | --- | --- | --- | --- | --- |
| c1cnc(N2CCCC3(CCN(Cc4ccncc4)C3)C2)nc1 (configuration not stated) | -2.54% | 8.11% | 4.42% | 2.74% | -7% | -1.66% | -6.69% | 24.7% | -1.82% | 1.1% | 1.08% | 15.4% | -3.48% |
| O=C(Cc1ccc(F)cc1)N1CCN(CC(O)C2CC2)CC1 (configuration not stated) | -9.94% | 5.48% | 0.575% | 0.569% | -4.1% | -5.09% | -3.64% | 6.74% | 10.6% | 7.07% | 3.23% | 10% | -5.88% |
| CCN(CCc1ccccc1)Cn1nc(C)c2c(C)onc2c1=O | -5.66% | -8.11% | 5.17% | -13.6% | 25.2% | 3.68% | -3.21% | 7.75% | 5.78% | 16% | 9.36% | 23.5% | -14.1% |
| c1cncc(OC[C@@H]2CC[C@H]3[C@H](CCN3Cc3cccs3)O2)c1 | -2.2% | 5.33% | -2.1% | 4.9% | -3.46% | -2.56% | 2.1% | -0.969% | -0.872% | -5.68% | 2.13% | 8.97% | 2.16% |
| Cc1ccc(CC(=O)N2CCN(CC(O)c3ccccc3)CC2)cn1 (configuration not stated) | 1.4% | 5.26% | 1.83% | -2.25% | 3.56% | 5.83% | 5.75% | 1.5% | -4.04% | 2.79% | 5.39% | 17.1% | -5.71% |
| Cc1cc(CN2CC[C@H]3C[C@H](C)O[C@@H]3C2)no1 | -1.91% | 18.9% | -4.38% | -0.664% | -1.18% | 3.23% | 5.41% | 9.96% | 17.4% | -1.03% | 7.57% | 17.9% | 1.93% |
| C[C@H]1C[C@@H]2CCN(Cc3ccccn3)C[C@H]2O1 | -1.13% | 0% | -1.48% | 92% | -0.495% | 1.27% | 1.59% | 10.5% | 7.67% | -4.58% | -2.16% | -5.13% | -8.15% |
| NC(=O)N1C[C@H]2CN(Cc3nccs3)C[C@H]2C1 | 0.982% | 10.8% | 2.58% | 9.05% | -13% | -3.62% | 1.59% | 16.6% | 5.62% | -3.75% | 3.24% | 12.8% | -3.89% |
| CC(C)CN1CCC2(C1)CN(c1ncccn1)C2 | -1.21% | 13.3% | 3.02% | 6.7% | -5.1% | -3.15% | -3.03% | 10.3% | 5.15% | -15.1% | 5.32% | 11.5% | -4.75% |
